The record followed here is PubChem BioAssay (Tox21).

Several values for one entry are separate records, joined by “and”; a condition that tells them apart may be missing. Identical values can stand only once. A number with no mark means an inactive call. Records with an inconclusive call do not appear. Activity calls are given as the source filed them. Unless noted, calls come from the whole dose curve; as a rule, active = well fitted curve in the direction sought with a large enough effect in the repeat runs; inconclusive = weak or mixed curves; inactive = no such curve, though single readings can be large; an effect the other way counts as inactive or inconclusive.

The target in test [1] is Aryl hydrocarbon receptor (Homo sapiens) (UniProt P35869). Kind of test: qHTS assay to identify small molecule that activate the aryl hydrocarbon receptor (AhR) signaling pathway (AID 743085).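 Note: HG2L7.5c1 human HepG2 liver cells with stably integrated DRE-driven firefly reporter; nearly all actives have a fitted effect of over 15% in size.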 The essentials: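 Stably transfected human liver carcinoma cells (HG2L7.5c1; 20 DRE-firefly luciferase) were incubated 5 h, dosed, and kept 24 h at 37C. Agonism was scored from increased luciferase luminescence.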

The nature of test [2]: qHTS assay to identify small molecule antagonists of the retinoic acid receptor (RAR) signaling pathway (AID 1159552; note: nearly all actives have a fitted effect of over 50% in size; note: potency is the fitted concentration of half-maximal effect). The essentials:
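Test chemicals and DMSO controls were pin-transferred onto C3RL4 cells a day after seeding; retinol (1 uM final) followed at once. Luminescent reporter output was quantified after 6 hr of co-incubation and 30 min with detection reagent.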
(qHTS replaces the single test concentration by a dilution series.)

Test [3] is described as follows: qHTS assay to identify small molecule antagonists of the estrogen related receptor (ERR) signaling pathway - cell viability counter screen (AID 1224818).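 Note: viability measured after 17.5 h of compound exposure.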 The essentials: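 ERR reporter cells plated 6 h at 37 C/5% CO2, then compounds in DMSO pin-transferred and incubated 17.5 h at 37 C. Viability read as CellTiter-Fluor fluorescence after 30 min at 37 C.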
Test [4] is described as follows: qHTS assay to identify small molecule antagonists of the estrogen related receptor (ERR) signaling pathway (AID 1224819;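 note: luminescence from an ERR-driven luciferase reporter measured with One-Glo reagent; nearly all actives have a fitted effect of over 50% in size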). The gist of the method: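 ERR reporter cells were plated at 2,000 cells/well and left 6 h at 37 C/5% CO2 before pin-tool transfer of compounds in DMSO. After 18 h at 37 C, One-Glo was added and luminescence was read 30 min later at room temperature.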

A short description of test [5]: qHTS assay to identify small molecule agonists of the estrogen related receptor (ERR) signaling pathway (AID 1224820). The essentials: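 Quantitative HTS of the LOPAC library used NTP ERR reporter cells treated 18 h at 37 C. Signal is luminescence after One-Glo addition and a 30 min room-temperature incubation.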
Test [6] deals with estrogen-related receptor alpha (ERRalpha) with PGC-1alpha coactivator, human. The test is described as follows: qHTS assay to identify small molecule antagonists of the estrogen related receptor signaling pathway with the pleiotropic PPARgamma coactivator (PGC) (AID 1224821; calls by dose curve;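 note: lower luminescence signal means antagonism of PGC/ERR signalling; nearly all actives have a fitted effect of over 50% in size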). The gist of the method: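 Quantitative HTS for antagonism: PGC/ERR cells received compounds after 6 h attachment and were incubated 18 h at 37 C, with luminescence (One-Glo) as the endpoint.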

The nature of test [7]: qHTS assay to identify small molecule antagonists of the estrogen related receptor signaling pathway with the pleiotropic PPARgamma coactivator (PGC) cell viability counter screen (AID 1224822). The essentials:
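PGC/ERR cells were seeded at 2,000 cells/well, rested 6 h at 37 C/5% CO2, then given compounds in DMSO by pin tool and incubated 17.5 h at 37 C. Viability came from CellTiter-Fluor fluorescence after 30 min.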

Test [8] can be described thus: qHTS assay to identify small molecule agonists of the estrogen related receptor signaling pathway with the pleiotropic PPARgamma coactivator (PGC) from Tox21 10K library (AID 1224842). Note: nearly all actives have a fitted effect of over 15% in size. The essentials:
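PGC/ERR reporter cells (NTP line) were seeded 2,000 per well, rested 6 h at 37 C/5% CO2, then pin-dosed with compounds in DMSO for 18 h at 37 C; luciferase read by One-Glo luminescence after 30 min at room temperature.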

Test [9] can be described thus: qHTS assay to identify small molecule agonists of the estrogen related receptor (ERR) signaling pathway from Tox21 library (AID 1224849; calls by dose curve; note: nearly all actives have a fitted effect of over 15% in size). The settings on record: ERR reporter cell line, ONE-Glo luciferase, 18 h; at 92.4 µM (top of the series) unless noted. The essentials:
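ERR reporter cell line (NTP) seeded, rested 6 h at 37 C/5% CO2, then pinned with Tox21 compounds in DMSO. After 18 h at 37 C, ONE-Glo luciferase luminescence was read following 30 min at room temperature.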

Test [10] can be described thus: A CellTox Green Cytotoxicity Assay to monitor cytotoxicity in HEK293 cells - 0 hour (AID 1224869). Note: nearly all actives have a fitted effect of over 50% in size. Note: potency is the fitted concentration of half-maximal effect. The essentials:
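HEK293 cells premixed with CellTox Green dye were seeded at 600 cells/well and left 5 h at 37 C/5% CO2 before pin transfer of 23 nL compound in DMSO. Fluorescence from dye bound to dead-cell DNA was read during 40 h treatment.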

Test [11] in a line: A CellTox Green Cytotoxicity Assay to monitor cytotoxicity in HepG2 cells - 0 hour (AID 1224882). Note: nearly all actives have a fitted effect of over 35% in size. Note: potency is the fitted concentration of half-maximal effect. The gist of the method:
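HepG2 cells were seeded together with the CellTox Green dye at 600 cells/well, left 5 h at 37 C/5% CO2, then given compounds in DMSO. Fluorescence from dye bound to dead-cell DNA was read repeatedly over 40 h of treatment at 37 C.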

Test [12] is described as follows: qHTS assay to identify small molecule HDAC inhibitors (AID 1259364). Note: top concentration of the series differs between compounds; nearly all actives have a fitted effect of over 45% in size. The essentials:
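Wild-type HCT-116 cells were plated overnight, exposed to compounds for 2 h at 37 °C, then given HDAC-Glo class I/II luminogenic reagent for 30 min at room temperature before luminescence was read.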

Test [13] is described as follows: qHTS assay to identify small molecule agonists of the sonic hedgehog signaling (Shh) pathway (AID 1259368; calls by dose curve; note: nearly all actives have a fitted effect of over 15% in size). The essentials: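 NIH/3T3-derived 3T3Gli1-Luc cells carrying a stably integrated Gli1 response element–firefly luciferase reporter were plated, left 4 hr at 37 C, then given compounds in DMSO for 24 hr. Luminescence was read 30 min after adding luciferase reagent.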

Test [14] can be described thus: Caspase-3/7 induction in HepG2 cells by small molecules, qHTS assay (AID 1346978). Note: nearly all actives have a fitted effect of over 15% in size. Note: potency is the fitted concentration of half-maximal effect. The essentials: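 Wild-type HepG2 cells (2,000/well) were settled 5 h at 37 C, 5% CO2, then exposed to compounds in DMSO for 17 h. Caspase-3/7 activity was read by luminescence 30 min after adding Caspase-Glo 3/7 reagent at room temperature.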
The nature of test [15]: Caspase-3/7 induction in CHO-K1 cells by small molecules, qHTS assay (AID 1346980). Note: nearly all actives have a fitted effect of over 15% in size. The gist of the method:
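Wild-type cells were seeded at 1,500 per well and settled 5 hr at 37 C, 5% CO2, then exposed to DMSO-dissolved compounds for 17 hr. Caspase-Glo 3/7 reagent was added, and luminescence was read after 30min at room temperature.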

The target of test [16] is Acetylcholinesterase (Homo sapiens) (UniProt P22303). Kind of test: Acetylcholinesterase (AChE) small molecule antagonists: colormetric cell-based qHTS assay (AID 1347395; calls by dose curve; note: nearly all actives have a fitted effect of over 30% in size). The essentials: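 After overnight attachment at 37 C, SH-SY5Y cells get 30 min compound exposure; detection cocktail (acetylthiocholine, DTNB) then incubates 90 min at 37 C, and absorbance reflects AChE-generated thiocholine.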

Test [17] shares this target. Kind of test: Acetylcholinesterase (AChE) small molecule antagonists: enzyme-based qHTS assay (AID 1347397; calls by dose curve; note: nearly all actives have a fitted effect of over 55% in size). Particulars: Potency: AChE enzyme activity inhibition; outcome: AChE enzyme activity inhibition. The essentials: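 Recombinant human AChE, dispensed at 50 mU/mL, was preincubated with Tox21 10K compounds or DMSO vehicle for 30 min at room temperature. DTNB plus acetylthiocholine was then added, and thiocholine was measured colorimetrically after a further 10 min.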

For test [18] the target is unchanged. The test is described as follows: Acetylcholinesterase (AChE) small molecule antagonists: enzyme-based qHTS assay with human liver microsomes (AID 1347399; calls by dose curve; note: nearly all actives have a fitted effect of over 60% in size). Particulars: Potency: qHTS inhibition; outcome: qHTS inhibition. The gist of the method:
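Recombinant human AChE (50 mU/mL in the enzyme mix) and human liver microsomes (0.25 mg/mL final) were preincubated with compound and NADPH (0.25 mg/mL final) for 30 min at 37 C. Acetylthiocholine/DTNB was then added; thiocholine was read colorimetrically after 10 min at room temperature.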

Another test addresses Aromatase (Homo sapiens) (UniProt P11511). The test is described as follows: qHTS assay to identify aromatase inhibitors (AID 743083). Note: nearly all actives have a fitted effect of over 55% in size. Note: potency is the fitted concentration of half-maximal effect.
Test [19] has as its target Acetylcholinesterase (Homo sapiens) (UniProt P22303). Kind of test: Acetylcholinesterase (AChE) small molecule antagonists: fluorescence cell-based qHTS assay (AID 1347398; calls by dose curve; note: nearly all actives have a fitted effect of over 50% in size). Particulars: Potency: AChE activity; outcome: AChE activity. The essentials: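 Human SH-SY5Y cells were plated overnight at 37 C, exposed to compound for 30 min at 37 C, 5% CO2, then given acetylthiocholine plus Thiolite Green for 40 min at room temperature; thiocholine fluorescence (Ex/Em 490/520 nm) reports endogenous AChE activity.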
% is set by controls: 0 for no effect and ±100 for the full control effect.

Acetylcholinesterase (Homo sapiens), sequence (P22303 whole entry, looked up): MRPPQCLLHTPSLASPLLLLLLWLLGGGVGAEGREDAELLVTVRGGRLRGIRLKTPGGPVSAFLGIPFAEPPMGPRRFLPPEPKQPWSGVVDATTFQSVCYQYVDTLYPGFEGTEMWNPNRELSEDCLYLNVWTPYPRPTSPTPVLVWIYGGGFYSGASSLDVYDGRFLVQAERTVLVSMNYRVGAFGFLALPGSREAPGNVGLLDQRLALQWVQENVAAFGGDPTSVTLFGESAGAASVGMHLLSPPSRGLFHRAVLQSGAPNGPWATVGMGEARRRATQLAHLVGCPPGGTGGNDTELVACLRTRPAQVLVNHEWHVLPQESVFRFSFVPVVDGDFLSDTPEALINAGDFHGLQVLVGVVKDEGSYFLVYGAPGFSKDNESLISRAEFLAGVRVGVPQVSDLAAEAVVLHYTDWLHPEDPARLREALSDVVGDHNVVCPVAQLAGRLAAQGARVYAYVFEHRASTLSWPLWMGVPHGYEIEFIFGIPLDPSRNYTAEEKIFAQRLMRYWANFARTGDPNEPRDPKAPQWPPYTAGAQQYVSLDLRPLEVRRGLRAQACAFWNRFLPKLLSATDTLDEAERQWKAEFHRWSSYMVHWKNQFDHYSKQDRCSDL
Aryl hydrocarbon receptor (Homo sapiens), sequence (P35869 whole entry, looked up): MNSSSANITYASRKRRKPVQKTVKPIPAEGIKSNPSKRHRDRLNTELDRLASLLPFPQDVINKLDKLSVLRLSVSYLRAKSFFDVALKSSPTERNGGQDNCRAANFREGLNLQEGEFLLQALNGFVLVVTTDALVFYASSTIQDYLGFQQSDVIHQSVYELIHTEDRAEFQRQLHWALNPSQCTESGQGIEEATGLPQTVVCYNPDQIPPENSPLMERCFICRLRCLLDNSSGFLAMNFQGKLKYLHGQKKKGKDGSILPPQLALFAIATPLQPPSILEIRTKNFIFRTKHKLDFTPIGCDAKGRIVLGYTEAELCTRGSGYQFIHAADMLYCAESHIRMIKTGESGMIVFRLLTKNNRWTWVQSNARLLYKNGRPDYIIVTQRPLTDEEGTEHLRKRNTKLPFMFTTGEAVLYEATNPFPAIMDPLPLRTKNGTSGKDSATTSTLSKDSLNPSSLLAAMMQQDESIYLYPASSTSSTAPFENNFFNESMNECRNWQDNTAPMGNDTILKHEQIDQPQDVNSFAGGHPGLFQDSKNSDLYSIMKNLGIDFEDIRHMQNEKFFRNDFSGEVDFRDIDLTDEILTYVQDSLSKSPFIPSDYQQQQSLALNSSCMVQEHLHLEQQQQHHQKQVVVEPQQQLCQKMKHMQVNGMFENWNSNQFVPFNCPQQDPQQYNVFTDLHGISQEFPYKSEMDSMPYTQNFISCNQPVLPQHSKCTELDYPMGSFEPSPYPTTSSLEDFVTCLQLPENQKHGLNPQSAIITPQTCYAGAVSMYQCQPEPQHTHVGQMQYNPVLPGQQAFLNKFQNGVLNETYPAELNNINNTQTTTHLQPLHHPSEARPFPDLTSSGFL
Aromatase (Homo sapiens), sequence (P11511 whole entry, looked up): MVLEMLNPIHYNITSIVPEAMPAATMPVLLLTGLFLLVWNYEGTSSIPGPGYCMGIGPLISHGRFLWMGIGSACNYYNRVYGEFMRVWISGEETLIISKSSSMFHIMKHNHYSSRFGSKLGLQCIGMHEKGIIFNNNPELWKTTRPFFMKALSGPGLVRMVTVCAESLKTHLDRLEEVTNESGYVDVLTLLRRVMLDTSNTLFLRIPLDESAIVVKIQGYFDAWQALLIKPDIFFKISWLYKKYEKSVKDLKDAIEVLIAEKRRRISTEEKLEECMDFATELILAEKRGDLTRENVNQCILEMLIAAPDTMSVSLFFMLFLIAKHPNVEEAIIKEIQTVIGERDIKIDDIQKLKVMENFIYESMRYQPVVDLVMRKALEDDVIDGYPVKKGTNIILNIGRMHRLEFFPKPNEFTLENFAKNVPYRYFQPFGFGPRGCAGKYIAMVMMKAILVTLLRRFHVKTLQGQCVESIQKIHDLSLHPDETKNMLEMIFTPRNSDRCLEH

For `O=C(Nc1ccccc1-c1ccc(Cl)cc1)c1cccnc1Cl`, the Potency result in test [1], in test [2], in test [3], in test [4], in [5] and in test [6] was “inactive” in each case. The Potency result in [7], in [8], in test [14], in [16], in test [17] and in test [18] was “inactive” in each case. In addition, in [9], the activity change, positive = activation is -31.8%. Moreover, the Potency was 46.3 µM (active) in test [10] and 41.2 µM (active) in [11]. The result in test [12], in test [13] and in test [15] was inactive.

As to `CN1CSC(=S)N(C)C1`, the Potency was 4.83 µM (active) and 3.85 µM (active) with Aromatase (Homo sapiens); 7.66 µM (active) in [14]. Moreover, the Potency result in test [1], in test [8], in test [10], in [11], in test [16] and in test [17] was “inactive” each time. Besides, the Potency entry in test [19] and in test [18] was “inactive” throughout. In addition, the activity change, positive = activation in [9] was -78.8% and -76.3%. Moreover, the molecule was classed as inactive in [12], in [13] and in test [15].

As to `Brc1cc(Br)cc(Br)c1`, the activity change, positive = activation in test [9] is -1.12%. In addition, the Potency result in test [14], in [16], in test [17], in test [19] and in test [18] was “inactive” throughout.

As for `COc1ccc(C(c2ccc(OC)cc2)C(Cl)(Cl)Cl)cc1`, the Potency entry (in the test with Aromatase (Homo sapiens); in test [2]; in test [3]; in test [4]; in test [5]; in test [6]) was “inactive” throughout. Moreover, the Potency result in [7], in test [8], in test [10], in [11], in test [14] and in [16] was “inactive” throughout. Also, the Potency result in test [17], in test [19] and in test [18] was “inactive” each time. The activity change, positive = activation in test [9] was -35.3%. Further, the outcome in test [13] and in test [15] was inactive.

Regarding `O=S(=O)(C(Cl)(Cl)Cl)C(Cl)(Cl)Cl`, the Potency in [2] is 9.69 µM (active). Also, the Potency result in test [8], in [10], in [11], in test [14], in test [16] and in test [17] was “inactive” in each case. The Potency entry in test [19] and in test [18] was “inactive” in each case. Further, the activity change, positive = activation in test [9] was -70.9%. For the same molecule, the outcome in [12], in test [13] and in test [15] was inactive.

For the molecule `ClC(Cl)=C(c1ccc(Cl)cc1)c1ccccc1Cl`, the Potency result in test [10], in [11], in [14], in test [17], in test [19] and in test [18] was “inactive” each time. Also, the call in [12], in test [13] and in [15] was inactive.

With `CC(c1ccccc1)(c1ccc(O)cc1)c1ccc(O)cc1`, the Potency entry in test [8], in test [10], in test [11], in test [16], in [19] and in [18] was “inactive” throughout. The activity change, positive = activation in [9] is -53.1%. The call in test [12], in test [13] and in [15] was inactive.

For `C[C@]12CC[C@@H](O)C[C@@H]1CC[C@@H]1[C@@H]2CC[C@]2(C)C(=O)CC[C@@H]12`, the Potency result in [10], in test [11] and in test [14] was “inactive” in each case. Further, the outcome in test [12], in [13] and in test [15] was inactive.

Take `Cc1cc(C)c(C(=O)P(=O)(c2ccccc2)c2ccccc2)c(C)c1`: the Potency result in test [2], in test [8], in [10], in [11], in [14] and in [16] was “inactive” in each case. Moreover, the Potency result in [17], in [19] and in [18] was “inactive” each time. For the same molecule, in test [9], the activity change, positive = activation was -54.9%. The molecule was classed as inactive in [12], in [13] and in test [15].
